Hits are enriched below; roughly 1.6% of the tested compounds scored in any of these assays.
KCNQ2 enhance – potentiators of rat KCNQ2 potassium channel | Potassium voltage-gated channel subfamily KQT member 2 (Rattus norvegicus), O88943 | CHO-K1 KCNQ2, FluxOR thallium flux fluorescence; hits give high values | B-score at 10 µM | actives 0.54% (n = 310,000) | AID 2239, 2010;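 active means fluorescence ratio B-score at least 3 SD of library B-scores, with initial fluorescence B-score within 3 of them, cut at about 5.3 in these data; same plate scores as AID 2156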;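 further: B-score of peak minus minimum over baseline fluorescence ratio after K+ and Tl+ stimulus; positive B-score means potentiation of KCNQ2 with more thallium influx and brighter signal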
KCNQ2 block – rat KCNQ2 potassium channel inhibitors, primary screen, cell-based, CHO-K1, FluxOR thallium flux, B-score; Potassium voltage-gated channel subfamily KQT member 2 (Rattus norvegicus), O88943; 20 min; hits give low values; B-score at 10 µM; actives 1.1% (n = 310,000); AID 2156, 2009;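 active means fluorescence ratio B-score at most minus 3 library SDs, with starting brightness B-score within 2 library SDs, cut at about -5.5 in these data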
KCNQ2 block conf – rat KCNQ2 potassium channel inhibitors, confirmation, cell-based, thallium flux; activity change, negative = inhibition, % at 10 µM; shares compounds with KCNQ2 block; KCNQ2-expressing cells, inhibition; hits give low values; actives 57% (n = 1,000);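 further: 0% = vehicle wells and values are ratio percent relative to vehicle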
KCNQ1 spec – human KCNQ1 channel inhibition, counter-screen for KCNQ2 inhibitor project, cell-based, FluxOR thallium flux; AID 493026, 2011; actives 15% (n = 1,000); KCNQ1-expressing cells, FluxOR thallium flux fluorescence; hits give low values; shares compounds with KCNQ2 block; activity change, negative = inhibition, % at 10 µM;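 active means activity change at least 3 SD of negative controls below their mean in both duplicate wells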;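 further: CHO cells stably transfected with KCNQ1 and depolarized by potassium stimulus; peak minus minimum fluorescence over baseline after thallium addition; 0% = vehicle negative control and -100% = blank without thallium stimulus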
Target sequence (P51787 whole entry, looked up): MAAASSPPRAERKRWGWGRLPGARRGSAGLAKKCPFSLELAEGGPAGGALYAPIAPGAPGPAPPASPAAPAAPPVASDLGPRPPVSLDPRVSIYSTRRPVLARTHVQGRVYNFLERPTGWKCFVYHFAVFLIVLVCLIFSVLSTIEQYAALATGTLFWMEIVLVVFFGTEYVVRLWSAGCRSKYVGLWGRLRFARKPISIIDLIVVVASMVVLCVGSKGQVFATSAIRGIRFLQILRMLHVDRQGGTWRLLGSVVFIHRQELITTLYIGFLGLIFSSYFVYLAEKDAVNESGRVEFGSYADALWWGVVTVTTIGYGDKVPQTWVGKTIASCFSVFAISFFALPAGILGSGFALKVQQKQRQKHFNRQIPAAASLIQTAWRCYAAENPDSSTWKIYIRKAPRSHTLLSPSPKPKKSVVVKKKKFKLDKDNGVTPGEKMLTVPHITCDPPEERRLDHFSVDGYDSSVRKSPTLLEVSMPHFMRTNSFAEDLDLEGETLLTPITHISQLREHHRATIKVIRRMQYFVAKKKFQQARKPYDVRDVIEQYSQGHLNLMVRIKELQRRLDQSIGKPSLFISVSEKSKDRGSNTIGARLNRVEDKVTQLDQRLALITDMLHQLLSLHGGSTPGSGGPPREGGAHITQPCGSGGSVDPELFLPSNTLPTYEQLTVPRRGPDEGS
CHO parental ctr – thallium flux change in parental CHO cells, counter-screen for KCNQ2 inhibitor project; shares compounds with KCNQ2 block; hits give low values; activity change, % at 10 µM; actives 14% (n = 1,000); AID 493029, 2011;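 further: 0% = vehicle negative controls with stimulus buffer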
KCNQ2 inh confirm – rat KCNQ2 channel inhibitors, confirmation, cell-based, automated patch clamp, single concentration. actives 49% (n = 550). KCNQ2-expressing cells, automated patch clamp current. calls only at 10 µM. shares compounds with KCNQ2 block. AID 588531, 2011
* = called active by the depositor; i = inactive; . = no result shown; + = active, no number. Unless noted, how the calls were made is not given here.

SMILES	KCNQ2 enhance	KCNQ2 block	KCNQ2 block conf	KCNQ1 spec	CHO parental ctr	others
O=C(c1nc2ccc(Cl)cn2c1CN1CCC(O)CC1)N1CCc2ccccc2C1	0.37	i	.	.	.
C=CCOC(=O)C1=C(C)NC(SC)=C(C#N)C1c1ccc(OCC)cc1 (centres undefined)	.	i	.	.	.
CCc1c(C)nc(SCC(=O)N2C(C)CCCC2C)[nH]c1=O (centres undefined)	0.11	i	.	.	.
Cc1ccc(C2C(C=Nc3c(C)n(C)n(-c4ccccc4)c3=O)=C(c3ccccc3)Oc3ccccc32)cc1 (centres undefined)	-11.2	-11.2*	-24.0%*	i	i	KCNQ2 inh confirm=i
O=C1NN(c2ccccc2)C(=O)/C1=C/c1coc2ccccc2c1=O	.	i	.	.	.
CCOC(=O)c1ccccc1NC(=O)CSc1nnc(COc2ccccc2)n1CC	-6.41	-6.41*	.	.	.
CC(C)(C)c1ccc(NC(=O)c2ccsc2)cc1	2.79	i	.	.	.
Cc1ccc2nc(-c3ccccc3)cc(C(=O)N3CC(C)OC(C)C3)c2c1 (centres undefined)	-9.27	-9.27*	-30.0%*	i	i	KCNQ2 inh confirm=+
COC(=O)c1cccc(NC(=O)CSc2nnc(-c3ccco3)o2)c1	1.99	i	.	.	.
O=C(Nc1ccccc1Br)C1CC(=O)N(c2ccc3c4c(cccc24)CC3)C1 (centres undefined)	0.03	i	.	.	.
Cc1cc(-n2c(C)cc(C(=O)CSc3ccc4c(c3)OCCO4)c2C)no1	-6.94	-6.94*	-14.5%*	i	i	KCNQ2 inh confirm=+
Clc1ccc(/C(Cc2nc3ccccc3[nH]2)=N\Nc2ccccc2)cc1	-6.6	-6.6*	-38.0%*	i	i	KCNQ2 inh confirm=i
C=CCOc1ccc(CN(C)CC(O)COc2ccc(CCC(C)=O)cc2)cc1 (centres undefined)	1.05	i	.	.	.
C/C(=N\OCC(=O)NC12CC3CC(CC(C3)C1)C2)c1cc2ccccc2o1	-6.8	-6.8*	-38.5%*	-37.0%*	-27.0%*	KCNQ2 inh confirm=i
Clc1ccc(CONc2ncnc3nonc23)c(Cl)c1	6.88*	i	.	.	.
CN(C(=O)CC(=O)Nc1ccc(Cl)c(Cl)c1)c1ccccc1	0.25	i	.	.	.
COCc1cc(C)nc(SCC(=O)Nc2ccccc2C)c1C#N	0.69	i	.	.	.
CCn1c(SCC(=O)N2CCN(C(=O)c3ccco3)CC2)nnc1C(C)C	0.45	i	.	.	.
CC(C)Cn1c([N+](=O)[O-])nc2c1c(=O)[nH]c(=O)n2C	.	i	.	.	.
c1ccc(C(c2ccccc2)N2CCN(Cc3nnnn3C3CCCC3)CC2)cc1	.	i	.	.	.
CC(C)(C)NCC(O)Cn1cc(C=O)c2ccccc21 (centres undefined)	1.67	i	.	.	.
COc1ccc(-c2cc(C(F)(F)F)n3ncc(C(=O)N4CCc5ccccc5C4)c3n2)cc1	-6.77	-6.77*	i	i	i
Cc1ccc(OCC(=O)NC2CCSc3ccccc32)cc1 (centres undefined)	-5.94	-5.94*	.	.	.
CCN(CC)CCCN(C(=O)c1ccccc1C)c1nc(-c2ccc(OC)cc2)cs1	0.81	i	.	.	.
COc1ccc(C=O)cc1COc1ccccc1F	.	i	.	.	.
SMILES	KCNQ2 enhance	KCNQ2 block	KCNQ2 block conf	KCNQ1 spec	CHO parental ctr	others
Cc1ccc(-c2nnn(CC(=O)N(CCN3CCOCC3)C(C(=O)NC(C)(C)C)c3ccco3)n2)cc1 (centres undefined)	.	i	.	.	.
COc1ccc(-c2nc(CSCC(=O)NC3CCCc4ccccc43)c(C)o2)cc1OC (centres undefined)	-10.2	-10.2*	i	i	i
Cc1occc1-c1nnc(SCC(=O)c2ccc(F)cc2)n1Cc1ccco1	.	i	.	.	.
Cc1ccc(-c2cccc(C(=O)NCCc3ccccc3)n2)c2ccccc12	-6.32	-6.32*	.	.	.
CCC1CN(C(=O)N2CCC(C(=O)NCc3ccco3)CC2)c2cc(C)ccc2O1 (centres undefined)	0.9	i	.	.	.
Cc1[nH]n(-c2ccccc2)c(=O)c1C(C[N+](=O)[O-])c1ccccc1Cl (centres undefined)	.	i	.	.	.
O=C(Nc1ccsn1)c1ccc(Cl)cc1Cl	0.88	i	.	.	.
O=C(COc1ccccc1)OC(C(=O)c1ccccc1)c1ccccc1 (centres undefined)	1.7	i	.	.	.
COCCSc1nc(N)c2c3c(sc2n1)CN(C)CC3	.	i	.	.	.
CC1=NOC(=O)/C1=C\c1ccc(-c2ccc(Br)cc2C(=O)O)o1	1.18	i	.	.	.
Cc1cccc(-c2cc(C(=O)NCc3ccccn3)c3ccccc3n2)c1	.	i	.	.	.
Cc1cc(C)c(OCC(=O)Nc2ccccc2N2CCOCC2)c(C)c1	-9.45	-9.45*	i	i	i
COc1ccccc1NC(=O)c1cc(-c2ccc(C)o2)nc2ccccc12	-8.09	-8.09*	-34.0%*	i	i	KCNQ2 inh confirm=+
CN(C)c1cc(N/N=C/c2ccc(Cl)cc2)nc(N(C)C)n1	-8.56	-8.56*	i	i	i
S=c1[nH]nc(-c2cc3c(s2)-c2ccccc2CC3)o1	16.2*	i	.	.	.
Cc1ccc(S(=O)(=O)Nc2cccc(C(=O)NCc3cccnc3)c2)cc1F	.	i	.	.	.
Cc1ccc(C)c(S(=O)(=O)N2CCN(C(=O)CSC(=S)N3CCCC3)CC2)c1	0.59	i	.	.	.
Cc1ccc(S(=O)(=O)CCC(=O)c2ccc(F)cc2)cc1	.	i	.	.	.
CCONc1ncnc2nonc12	0.41	i	.	.	.
COc1cccc(OC)c1C(=O)Nn1c(-c2cccs2)nc2ccccc2c1=O	-9.22	-9.22*	i	i	i
CCOc1[nH]n(-c2ccccc2)c(=O)c1C=Nc1ccc(OC)cc1	0.02	i	.	.	.
COC(=O)c1cn(NC(=O)c2cccc(F)c2)c(=O)c2ccccc12	.	i	.	.	.
COc1ccc([N+](=O)[O-])c(S(=O)(=O)c2ccc(Cl)cc2)n1	-9.9	-9.9*	-32.0%*	-28.5%*	-22.5%*	KCNQ2 inh confirm=+
COc1ccc(C(=O)Nc2cc3c(cc2OC)CCCC3)cc1Br	.	i	.	.	.
COc1cccc(CSc2nc3sc(C)c(C)c3c(=O)n2Cc2ccco2)c1	-8.81	-8.81*	-28.0%*	i	i	KCNQ2 inh confirm=i
C=CCC1(C#N)C(SC)=NC2=C(C(=O)CC(C)(C)C2)C1c1ccc(Br)cc1 (centres undefined)	-6.57	-6.57*	.	.	.
CCn1c(COc2ccccc2)nnc1SCC(=O)NC1CC1	.	i	.	.	.
OC(CNCc1cccc(Br)c1)c1ccccc1 (centres undefined)	0.38	i	.	.	.
CCN(c1ccccc1)S(=O)(=O)c1ccc(F)c(C(=O)O)c1	1.67	i	.	.	.
Cc1cc2oc(=O)cc(CN(C)Cc3cccc(F)c3)c2cc1C	2.02	i	.	.	.
